Source: PubChem BioAssay (NCATS)
Results filed as inconclusive are left out. Where a call stands in place of a potency, no number is given. A number with no mark means an inactive call. Calls of active or inactive are those of the source. The call rests on the fitted dose curve; in most records, active means well fitted curve in the direction sought with a large enough effect; inconclusive means small, poorly fitted or top-dose-only effect, or another doubt; inactive means no such curve, though single readings can be large; an effect the other way counts as inactive or inconclusive. Where a SMILES comes first, the peptide text is derived from it. Bridges are numbered along the chain shown (N, C = ends). [ ]: non-standard residue; d: D form. NMeY = CN[CH](Cc1ccc(O)cc1)C(=O)O

Tests used:
[1] = target: Calcium and integrin-binding protein 1 (Homo sapiens) (UniProt Q99828); experiment: Primary qHTS for Identification of Calcium Integrin Binding Protein 1 (CIB1) Competitor (AID 1508620); settings: CIB1-GST / FITC-alphaIIb peptide fluorescence polarization; series mostly up to 114 µM;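 further: GST tagged CIB1 binding a fluorescein labelled alphaIIb integrin peptide tracer; top concentration of the series differs between compounds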
Calcium and integrin-binding protein 1 (Homo sapiens), sequence (Q99828 whole entry, looked up): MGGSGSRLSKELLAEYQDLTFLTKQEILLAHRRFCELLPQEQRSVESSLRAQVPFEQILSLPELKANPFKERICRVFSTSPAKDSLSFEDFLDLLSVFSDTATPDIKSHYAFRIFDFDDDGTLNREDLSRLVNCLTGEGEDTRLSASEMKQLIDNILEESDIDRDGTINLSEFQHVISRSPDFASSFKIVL
How it was run: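 Fluorescence polarization competition: GST-tagged CIB1 (1 uM final) preincubated with compound 15 min at room temperature, then FITC-labelled alphaIIb peptide (100 nM final) added. After 15 min at room temperature, polarization read at Ex 480/Em 540.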

[2] = Primary qHTS for inhibitors of nuclear receptor binding SET domain protein 2 (NSD2) in an isogenic RCH-ACV NSD2 p.E1099K mutant (9B) (AID 1645876); settings: RCH-ACV NSD2 E1099K (9B) viability, CellTiter-Glo, 72 h; series mostly up to 44.9 µM; further: nearly all actives have a fitted effect of over 70% in size; further: potency means the concentration at half of the fitted maximal effect
[3] = Primary qHTS for inhibitors of nuclear receptor binding SET domain protein 2 (NSD2) in an RCH-ACV wild type WT cells (2C) (AID 1645877); settings: RCH-ACV (leukaemia line) NSD2 WT (2C) viability, CellTiter-Glo, 72 h; series mostly up to 44.9 µM; further: nearly all actives have a fitted effect of over 70% in size; further: potency means the concentration at half of the fitted maximal effect

| Structure (SMILES) | Potency [1] | Potency [2] | Potency [3] | activity change, negative = viability loss [2] | activity change, negative = cell killing [3] |
| --- | --- | --- | --- | --- | --- |
| COc1ccc(C2(O)c3ccccc3NC(=O)C2O)cc1 (stereo not given) | inactive | inactive | inactive |  |  |
| CC(=O)NC1C(OC(C)(C)C2CCC3(C)C=C(C4CCC5C4(C)CC(O)C4OC(C(C)(C)O)CCC45C)CCC3O2)OC(CO)C(O)C1O (stereo not given) | inactive | inactive | inactive |  |  |
| C[C@H](NC(c1cccc(C[P+](=O)O)c1)[C@H](C)O)c1ccc(Cl)c(Cl)c1 (stereo not given in full) | inactive | inactive | inactive |  |  |
| C=CC(C)(O)CC[C@H]1C(=C)CCC2[C@](C)(C(=O)O)CCC[C@@]21C (stereo not given in full) | inactive | inactive | inactive |  |  |
| CNC(=O)c1ccccc1Nc1nc(Nc2ccc3c(c2OC)CCC[C@@H](N2CCN(CCO)CC2)C3)ncc1Cl | inactive | 6610 nM (active) | 6610 nM (active) |  |  |
| CCC1=CC2CN(C1)Cc1c([nH]c3ccccc13)[C@@](C(=O)OC)(c1cc3c(cc1OC)N(C)[C@H]1[C@@](O)(C(=O)OC)[C@H](OC(C)=O)[C@]4(CC)C=CCN5CC[C@]31[C@@H]54)C2 (stereo not given in full) | inactive | 79.6 nM (active) | 31.7 nM (active) |  |  |
| C=C1C(=O)O[C@H]2C1[C@H](OC(=O)/C(=C/CO)COC(=O)/C(C)=C/CO)CC(=C)[C@@H]1CC(=O)[C@@H](C)[C@@H]12 (stereo not given in full) | inactive | 3550 nM (active) | 1780 nM (active) |  |  |
| COc1ccc(-c2c(-c3cc(C(=O)O)ccn3)ncn2C)cc1 | inactive | inactive | inactive |  |  |
| C=C1C[C@]23C[C@H]1CC[C@H]2C1=C[C@H]2OC(=O)[C@@](C)([C@H]1[C@@H]3C(=O)O)[C@H]2O | inactive | inactive | inactive |  |  |
| CC1(C)CC[C@]2(C(=O)O[C@@H]3O[C@H](CO)[C@@H](O)[C@H](O)[C@H]3O)CC[C@]3(C)C(=CCC4[C@@]5(C)CC[C@H](O[C@@H]6O[C@H](C(=O)O)[C@@H](O)[C@H](O)[C@H]6O)C(C)(C)C5CC[C@]43C)C2C1 (stereo not given in full) | inactive |  |  | -3.82% [at 9.23 µM] | 4.17% [at 9.23 µM] |
| CC(=O)O[C@@H]1[C@@H](O)[C@H](O[C@H]2CC[C@]34C[C@]35CC[C@]3(C)[C@@H]([C@@]6(C)CC[C@@H](C(C)(C)O)O6)[C@@H](O)C[C@@]3(C)[C@@H]5C[C@H](O[C@@H]3O[C@H](CO)[C@@H](O)[C@H](O)[C@H]3O)[C@H]4C2(C)C)OC[C@H]1O | inactive | inactive | inactive |  |  |
| CC(=O)OC1CC2(C)C3=CCC4(C)C5C(O)C(O)C(C(C)C)C5(C)CCC4(C)C3CCC2C(C)(C)C1OC1OC(CO)C(O)C(O)C1O (stereo not given) | inactive | inactive | inactive |  |  |
| COC(=O)c1ccnc(-c2cc(C(=O)NCCc3ccccc3)ccn2)c1 | inactive | inactive | inactive |  |  |
| CCC(C)C1NC(=O)C2CCCN2C(=O)C(NC(C)=O)C(C)OC(=O)C(Cc2ccc(OC)cc2)N(C)C(=O)C2CCCN2C(=O)C(C(C)C)NC1=O (stereo not given) (Ac-TPIVP[NMeY](Me); ester 1-C; configuration not given here) | inactive | inactive | inactive |  |  |
| C=C1CC2C(C)(CCC(=O)O)C(C(C)(C)O)CCC2(C)C2C(=O)OC(C)(C(=O)OC)C(=O)C12C (stereo not given) | inactive | inactive | inactive |  |  |
| COC(=O)CCc1cc2ccoc2c(OC)c1O[C@@H]1O[C@H](CO)[C@@H](O)[C@H](O)[C@H]1O | inactive | inactive | inactive |  |  |
| CC(=O)C=C=C1C(C)(C)CC(O[C@@H]2O[C@H](CO)[C@@H](O)[C@H](O)[C@H]2O)CC1(C)O (stereo not given in full) | inactive | inactive | inactive |  |  |
| O=C(/C=C/c1ccc(O)cc1)OC1[C@H](O)CC(O)(C(=O)O)C[C@H]1O (stereo not given in full) | inactive | inactive | inactive |  |  |
| CN1c2ccccc2C(=O)N2CCC3c4ccccc4NC3C21 (stereo not given) | inactive | 2260 nM (active) | 2010 nM (active) |  |  |
| C/C=C/C=C/[C@@H]1O[C@](O)([C@H](CC)C(=O)NC/C=C/C=C(\C)[C@@H](OC)[C@@H](C)C2OC(/C=C/C=C/C=C(\C)C(=O)c3c(O)cc[nH]c3=O)[C@H](O)[C@@H]2O)[C@H](O)[C@H](O)C1(C)C (stereo not given in full) | inactive | inactive | inactive |  |  |
| C=C1CC[C@@H]2[C@@](C)(CO[C@@H]3O[C@H](CO)C(O)[C@H](O)C3O)[C@H](O)CC[C@@]2(C)[C@@H]1CC/C(C)=C/CO (stereo not given in full) | inactive |  |  | 3.18% [at 9.23 µM] | -1.61% [at 9.23 µM] |
| CC1C(=O)OCC2=CCN3CCC(OC(=O)C(C)(O)C1(C)O)C23 (stereo not given) | inactive | inactive | inactive |  |  |
| C[C@@H]1C(=O)O[C@H](C)[C@H]1CC(=O)[C@](C)(O)[C@H]1CC[C@@]2(O)C3=CC(=O)[C@@H]4C[C@@H](O)[C@@H](O)C[C@]4(C)C3CC[C@]12C (stereo not given in full) | inactive | inactive | inactive |  |  |
| C=C1CCC2C(C)(C(=O)OC)CCCC2(C)C1CCC(C)CC(=O)O (stereo not given) | inactive | inactive | inactive |  |  |
| COC(=O)c1cc(OC)c(O[C@@H]2O[C@@H](C)[C@H](O)[C@@H](O)[C@H]2O)c(OC)c1 | inactive | inactive | inactive |  |  |

| Structure (SMILES) | Potency [1] | Potency [2] | Potency [3] | activity change, negative = viability loss [2] | activity change, negative = cell killing [3] |
| --- | --- | --- | --- | --- | --- |
| C=C(C(=O)O)C1CCC2(C)CCCC(C)(O)C2C1 (stereo not given) | inactive | inactive | inactive |  |  |
| O=C(O)/C=C/c1cc2c(cc1O[C@@H]1O[C@H](CO)[C@@H](O)[C@H](O)[C@H]1O)OCO2 | inactive | inactive | inactive |  |  |
| COC(=O)Cc1cc2c(c([N+](=O)[O-])c1)N(C(=O)CC[C@H](N)C(=O)O)CC2 | inactive | inactive | inactive |  |  |
| CCC(O)(C(=O)OCc1ccccc1NC(=O)CCC(=O)O)C(C)O (stereo not given) | inactive | inactive | inactive |  |  |
| C[C@@H]1CC[C@]2(C(=O)O)CC[C@]3(C)C(=CCC4[C@@]5(C)C[C@@H](O)[C@H](O)[C@@](C)(CO)C5CC[C@]43C)C2[C@]1(C)O (stereo not given in full) | inactive | inactive | inactive |  |  |
| NC1(C(=O)NC(CCO)c2ccc(Cl)cc2)CCN(c2ncnc3[nH]ccc23)CC1 (stereo not given) | inactive | 728 nM (active) | 1300 nM (active) |  |  |
| CC1=CC(=O)[C@H]2C(C)(C)CCC[C@]2(C)[C@@]1(O)CO | inactive | inactive | inactive |  |  |
| C=C1C[C@]23C[C@H]1CC[C@H]2[C@@]1(C)CCC[C@@]2(C)C(=O)O[C@@H]([C@@H]3O)[C@@H]12 | inactive | inactive | inactive |  |  |
| COc1c2ccoc2cc2oc(CO[C@@H]3O[C@H](CO)[C@@H](O)[C@H](O)[C@H]3O)cc(=O)c12 | inactive | inactive | inactive |  |  |
| O=C(O)c1ccc(OC2OC(CO)C(O)C(O)C2O)cc1 (stereo not given) | inactive | inactive | inactive |  |  |
| COc1ccc(/C=C/C(=O)O[C@@H]2[C@@H](O)[C@H](C)O[C@@H](O[C@H]3[C@@H]4C=CO[C@@H](O[C@H]5O[C@@H](CO)[C@H](O)[C@@H](O)[C@@H]5O)[C@@H]4[C@@]4(CO)O[C@@H]34)[C@@H]2OC(C)=O)cc1 | inactive | inactive | inactive |  |  |
| COc1c2c(cc3c1-c1c(cc4c(c1OC)OCO4)CC(C)C(C)C3)OCO2 (stereo not given) | inactive | inactive | inactive |  |  |
| CN(C)CCCCC(=O)Nc1ccc(NC(=S)NC(=O)c2ccc(C(C)(C)C)cc2)cc1 | inactive | 1830 nM (active) | 2300 nM (active) |  |  |
| O=C1NC(Cc2c[nH]c3ccccc23)C(=O)NC1Cc1cnc[nH]1 (stereo not given) | inactive | inactive | inactive |  |  |
| CC(O)CCC1C(CO[C@@H]2O[C@H](CO)[C@@H](O)[C@H](O)[C@H]2O)CC(O)CC1(C)C (stereo not given in full) | inactive | inactive | inactive |  |  |
| COC(=O)CC(C)(O)CC(=O)OCc1ccc(O[C@@H]2O[C@H](CO)[C@@H](O)[C@H](O)[C@H]2O)cc1 (stereo not given in full) | inactive | inactive | inactive |  |  |
| C=C[C@@H]1[C@H](O[C@@H]2O[C@H](CO)[C@@H](O)[C@H](O)[C@H]2O)OC=C(C(=O)O)[C@H]1CCOC(=O)/C=C/c1ccc(O)c(O)c1 | inactive | inactive | inactive |  |  |
| CC(=O)C1=CCC2C3CCC4CC(O[C@@H]5O[C@H](CO)[C@@H](O[C@@H]6O[C@@H](C)[C@H](O)[C@@H](O)[C@H]6O)[C@H](O)[C@H]5O[C@@H]5O[C@H](CO)[C@@H](O)[C@H](O)[C@H]5O)CCC4(C)C3CCC12C (stereo not given in full) | inactive | inactive | inactive |  |  |
| CC(C)=CCC[C@](C)(O)[C@H]1CC[C@]2(C)[C@@H]1[C@H](O)CC1[C@@]3(C)CC[C@H](O)C(C)(C)C3[C@@H](O[C@@H]3O[C@H](CO)[C@@H](O)[C@H](O)[C@H]3O[C@@H]3OC[C@@H](O)[C@H](O)[C@H]3O)C[C@]12C (stereo not given in full) | inactive | inactive | inactive |  |  |
| Cc1cc(O)cc(O[C@@H]2O[C@H](CO)[C@@H](O)[C@H](O)[C@H]2O)c1 | inactive | inactive | inactive |  |  |
| COc1c2c(c(C)c3c1C(=O)OC3)OC1(C)CC(O)C34OC(OC)(CC(OC(C)=O)C3(C)C1C2)OC4(C)C (stereo not given) | inactive | inactive | inactive |  |  |
| C=C[C@H]1C(O[C@@H]2O[C@H](CO)[C@@H](O)[C@H](O)[C@H]2O)OC=C2C(=O)N3CCc4c([nH]c5ccccc45)C3CC21 (stereo not given in full) | inactive | inactive | inactive |  |  |
| CCC(=O)O[C@H]1C(C)(C)[C@H]([C@@H](O)C(=O)OC)[C@]2(C)C(=O)[C@@]1(O)[C@H]1O[C@]13C1CC(=O)O[C@@H](c4ccoc4)[C@]1(C)CCC32 (stereo not given in full) | inactive | inactive | inactive |  |  |
| COC(=O)C1=CO[C@@H](O[C@@H]2O[C@H](CO)[C@@H](O)[C@H](O)[C@H]2O)[C@@H]2[C@@](C)(O)[C@@H](OC(=O)/C=C/c3ccc(O)cc3)C[C@]12O | inactive | inactive | inactive |  |  |
| COc1cc2c(cc1OC)[C@@H]1[C@H](O)[C@@H](OC)C=C3CCN(C2)[C@H]31 | inactive | 4500 nM (active) | 4500 nM (active) |  |  |
